Drawing on PubChem BioAssay, this text covers composite z-score, composite Z-score and z-score for five compounds.

In one assay the target is Albumin (Bos taurus) (UniProt P02769). The experiment in a line: bovine serum albumin binders on microarray, profiling panel, artefact control for SMM control protein annotation, biochemical, small-molecule microarray, Alexa647 label, 635/667 nm fluorescence (AID 1118).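 Also: score merges 667 nm emission intensity and signal-to-noise per printed compound spot.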 Particulars: BSA-A647 binding, fluorescence 635 nm, higher = more signal.
Albumin (Bos taurus), sequence (P02769 whole entry, looked up): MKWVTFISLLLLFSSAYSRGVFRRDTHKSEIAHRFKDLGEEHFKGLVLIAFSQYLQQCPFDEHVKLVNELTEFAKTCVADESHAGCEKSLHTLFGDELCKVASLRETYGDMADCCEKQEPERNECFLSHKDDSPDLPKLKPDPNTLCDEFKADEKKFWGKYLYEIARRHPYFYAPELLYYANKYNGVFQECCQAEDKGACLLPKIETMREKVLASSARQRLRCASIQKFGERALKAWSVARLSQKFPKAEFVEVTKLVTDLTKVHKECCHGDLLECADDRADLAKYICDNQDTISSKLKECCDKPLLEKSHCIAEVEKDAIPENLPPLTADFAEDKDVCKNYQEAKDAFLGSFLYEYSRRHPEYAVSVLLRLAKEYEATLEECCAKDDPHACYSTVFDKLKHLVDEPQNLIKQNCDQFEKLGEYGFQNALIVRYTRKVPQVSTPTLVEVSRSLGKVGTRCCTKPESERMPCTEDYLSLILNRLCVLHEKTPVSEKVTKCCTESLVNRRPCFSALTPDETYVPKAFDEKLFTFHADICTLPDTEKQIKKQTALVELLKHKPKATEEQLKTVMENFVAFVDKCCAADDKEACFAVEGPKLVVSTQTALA
The nature of assay [1]: small-molecule microarray binders of probe aXIP, primary screen, biochemical, NeuroSMM set, 635/667 nm fluorescence (AID 1119).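 Also: probe is the protein aXip251-270 applied at 1 µg/mL to compound-printed slides; binding of probe to printed compounds measured as 667 nm fluorescence plus signal to noise.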 Particulars: higher = more signal, called active from +8 up or from −8 down.
The nature of assay [2]: small-molecule binders of probe aNOTCH3, primary screen, biochemical, small-molecule microarray, 635/667 nm fluorescence (AID 1120).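 Also: probe is a biotin-tagged antibody raised against NOTCH3 rather than NOTCH3 protein; score merges spot fluorescence near 667 nm with spot signal to noise.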 Particulars: higher = more signal.
The nature of assay [3]: small-molecule binders of probe aNOTCH2, primary screen, biochemical, small-molecule microarray, 635/667 nm fluorescence (AID 1121).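 Also: score merges feature fluorescence read at 667 nm with its signal to noise.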 Particulars: higher = more signal.
Assay [4] concerns the target Carbonic anhydrase 2 (Homo sapiens) (UniProt P00918). The experiment in a line: CAII small-molecule binders, profiling panel, biochemical, small-molecule microarray, Alexa647-labelled CAII (AID 1122). Conditions: CAII-A647 binding fluorescence, higher = more signal.
The nature of assay [5]: COS7 lysate on small-molecule microarray, probe aHis, 635 nm (AID 1123).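 Also: z-score combines 667nm fluorescence intensity with signal-to-noise per printed compound spot.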 Conditions: COS7 cell lysate, fluorescence, higher = more signal.
A short description of assay [6]: compound binding in COS7 lysate, probe aLAP1, primary screen, cell lysate, small-molecule microarray (AID 1124).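 Also: lysate comes from COS7 cells expressing LAP1 and is applied at 0.3 µg/mL; score merges spot fluorescence near 667 nm with signal-to-noise over triplicate slides.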 Particulars: probe aLAP1, fluorescence, higher = more signal.
In a further assay the test system is Sam68 (KHDRBS1). The experiment in a line: Sam68 small-molecule binders, primary screen, biochemical, small-molecule microarray, 635 nm fluorescence (AID 1125).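 Also: score merges 667 nm channel intensity with signal to noise over triplicate slides.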 Conditions: small-molecule microarray binding, higher = more signal.
In assay [7] the test system is Chordin-like protein 2 (CHRDL2). The experiment in a line: CHRDL2 small-molecule binders, primary screen, biochemical, small-molecule microarray, 635 nm fluorescence (AID 1126).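 Also: printed compound slides probed with Chrdl2 protein at 4 µg/mL for 1 h at 4 C; score merges 667 nm emission intensity with signal to noise over three replicate slides.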 Particulars: small-molecule microarray binding, fluorescence 635 nm; higher = more signal.
Assay [8] deals with Concanavalin-A (Canavalia ensiformis) (UniProt P02866). The experiment in a line: ConA small-molecule binders, primary screen, artefact control for SMM control protein annotation, biochemical, small-molecule microarray, Alexa647 label, 635 nm (AID 1127).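 Also: z combines 667 nm emission intensity with signal-to-noise across three replicate slides.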 Particulars: ConA-A647 binding fluorescence, higher = more signal.
Concanavalin-A (Canavalia ensiformis), sequence (P02866 whole entry, looked up): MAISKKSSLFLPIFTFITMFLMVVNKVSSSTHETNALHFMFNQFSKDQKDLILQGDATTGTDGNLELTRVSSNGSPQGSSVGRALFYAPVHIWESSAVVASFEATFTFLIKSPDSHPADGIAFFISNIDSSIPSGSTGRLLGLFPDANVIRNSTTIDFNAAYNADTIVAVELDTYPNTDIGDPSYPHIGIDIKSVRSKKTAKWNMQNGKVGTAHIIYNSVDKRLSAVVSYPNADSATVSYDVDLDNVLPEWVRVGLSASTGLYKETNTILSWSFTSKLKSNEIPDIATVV
A short description of assay [9]: anti-His antibody binders, primary screen, artefact control for SMM control protein annotation, biochemical, small-molecule microarray, 635 nm fluorescence (AID 1128).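 Also: score merges feature fluorescence with signal-to-noise for each printed compound spot.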 Particulars: anti-His Alexa647 antibody binding, higher = more signal.
Assay [10] has as its system Human papillomavirus type 1a E7 protein (residues 1-88). The assay can be described thus: HPV1a E7 small-molecule binders, primary screen, biochemical, small-molecule microarray, residues 1-88, 635 nm (AID 1129). Conditions: small-molecule microarray binding, fluorescence 635 nm; higher = more signal.
Assay [11] deals with Focal adhesion kinase 1 (Homo sapiens) (UniProt Q05397). The experiment in a line: small-molecule microarray binders of FAK, primary screen, biochemical, 635/667 nm fluorescence, BSA, DTT (AID 1130).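 Also: composite of spot emission at 667 nm and signal to noise over triplicate slides.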 Particulars: PTK2 binding, 635 nm fluorescence, higher = more signal.
Focal adhesion kinase 1 (Homo sapiens), sequence (Q05397 whole entry, looked up): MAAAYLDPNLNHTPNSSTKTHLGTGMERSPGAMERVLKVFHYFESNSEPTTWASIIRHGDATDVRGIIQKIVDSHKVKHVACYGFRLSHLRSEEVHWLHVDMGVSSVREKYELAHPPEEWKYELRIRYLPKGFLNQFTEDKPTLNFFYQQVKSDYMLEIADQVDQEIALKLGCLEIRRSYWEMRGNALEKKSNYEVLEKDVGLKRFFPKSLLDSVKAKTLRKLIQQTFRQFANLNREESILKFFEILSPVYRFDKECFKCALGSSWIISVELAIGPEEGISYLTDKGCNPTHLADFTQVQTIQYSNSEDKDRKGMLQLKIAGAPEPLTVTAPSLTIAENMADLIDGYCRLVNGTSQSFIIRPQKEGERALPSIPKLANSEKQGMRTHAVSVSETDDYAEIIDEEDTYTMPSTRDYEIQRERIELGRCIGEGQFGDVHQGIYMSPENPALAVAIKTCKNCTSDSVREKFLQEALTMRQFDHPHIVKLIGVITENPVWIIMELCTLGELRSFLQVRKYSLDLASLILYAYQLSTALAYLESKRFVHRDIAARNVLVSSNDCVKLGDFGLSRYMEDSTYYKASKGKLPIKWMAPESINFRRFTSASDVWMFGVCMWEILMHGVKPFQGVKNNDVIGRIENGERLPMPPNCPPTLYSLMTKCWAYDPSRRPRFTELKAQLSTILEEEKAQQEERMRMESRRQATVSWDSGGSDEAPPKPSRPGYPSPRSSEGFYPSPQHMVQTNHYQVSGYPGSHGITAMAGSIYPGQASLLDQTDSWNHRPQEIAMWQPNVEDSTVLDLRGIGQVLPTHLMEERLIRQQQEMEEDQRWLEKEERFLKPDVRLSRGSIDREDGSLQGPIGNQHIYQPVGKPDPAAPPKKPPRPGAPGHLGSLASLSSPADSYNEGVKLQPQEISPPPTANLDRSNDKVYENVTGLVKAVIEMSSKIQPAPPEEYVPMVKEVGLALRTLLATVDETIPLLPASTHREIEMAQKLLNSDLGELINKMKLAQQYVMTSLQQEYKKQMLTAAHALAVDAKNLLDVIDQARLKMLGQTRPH
Assay [12] relates to Fibrinogen (Alexa647-labelled). The experiment in a line: fibrinogen binders on compound microarrays, profiling panel, artefact control for SMM control-protein annotation, biochemical, small-molecule microarray, 635/667 nm fluorescence (AID 1131).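 Also: z-score merges 667 nm fluorescence with per-spot signal-to-noise over triplicate slides.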 Particulars: fibrinogen-A647 binding fluorescence, higher = more signal.
Assay [13] concerns the target Follistatin (Homo sapiens) (UniProt P19883). The experiment in a line: follistatin binders on small-molecule microarrays, primary screen, biochemical, small-molecule microarray, 635/667 nm fluorescence (AID 1132). Particulars: FST binding, 635 nm fluorescence, higher = more signal.
Assay [14] addresses Fibroblast growth factor 2 (Homo sapiens) (UniProt P09038). The assay can be described thus: FGF2 binders on small-molecule microarrays, primary screen, biochemical, small-molecule microarray, 635/667 nm fluorescence (AID 1133). Particulars: small-molecule microarray binding, FGF2, fluorescence 635/667; higher = more signal.
A short description of assay [15]: mitochondrial membrane potential change in A549 cells, profiling panel, cell-based, JC-1 fluorescence, basal, 24 h, 100 nL (AID 1138).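 Also: A549 lung adenocarcinoma cells under basal conditions with no added stimulus; test concentration not given here.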 Conditions: higher = more signal.
A further assay has as its system Lefty1. The experiment in a line: Lefty1 binders on small-molecule microarrays, primary screen, biochemical, small-molecule microarray, 635/667 nm fluorescence (AID 1139). Conditions: small-molecule microarray binding, fluorescence 635/667; higher = more signal.
Assay [16] deals with wheat germ agglutinin (Triticum aestivum), Alexa647-labelled. The assay can be described thus: wheat germ agglutinin binders on compound microarrays, profiling panel, artefact control for SMM control-protein annotation, biochemical, small-molecule microarray, 635/667 nm fluorescence (AID 1140).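 Also: score merges 667 nm feature emission with signal to noise over triplicate slides.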 Particulars: WGA-A647 binding, 635 nm fluorescence, higher = more signal.
Assay [17] deals with Luciferin 4-monooxygenase (Photinus pyralis) (UniProt P08659). The experiment in a line: firefly luciferase enzyme inhibitors, primary screen, biochemical, luminescence, purified enzyme, 2006 set (AID 1141).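 Also: cell-free assay with purified firefly luciferase at 100 ng per well in PBS; test concentration not given here.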 Conditions: SteadyGlo luminescence, 30 min, higher = more signal, called active from +8 up or from −8 down.
Luciferin 4-monooxygenase (Photinus pyralis), sequence (P08659 whole entry, looked up): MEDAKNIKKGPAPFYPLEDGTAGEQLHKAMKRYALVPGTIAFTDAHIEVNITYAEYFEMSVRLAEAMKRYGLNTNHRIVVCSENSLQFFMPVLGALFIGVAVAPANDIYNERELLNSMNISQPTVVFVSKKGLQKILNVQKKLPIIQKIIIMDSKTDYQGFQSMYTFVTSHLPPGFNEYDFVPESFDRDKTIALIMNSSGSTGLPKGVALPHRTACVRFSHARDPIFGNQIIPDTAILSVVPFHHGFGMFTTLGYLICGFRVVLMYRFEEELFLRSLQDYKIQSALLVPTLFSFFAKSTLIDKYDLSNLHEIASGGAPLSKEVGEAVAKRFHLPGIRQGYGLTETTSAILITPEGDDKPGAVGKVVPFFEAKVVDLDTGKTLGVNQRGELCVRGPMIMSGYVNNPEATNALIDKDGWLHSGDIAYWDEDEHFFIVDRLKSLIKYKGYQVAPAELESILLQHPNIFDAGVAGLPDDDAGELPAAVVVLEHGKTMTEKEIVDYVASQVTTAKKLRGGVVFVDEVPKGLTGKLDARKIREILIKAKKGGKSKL

Structures are written as SMILES. Active and inactive are the calls of the source.

Follistatin (Homo sapiens), sequence (P19883 whole entry, looked up): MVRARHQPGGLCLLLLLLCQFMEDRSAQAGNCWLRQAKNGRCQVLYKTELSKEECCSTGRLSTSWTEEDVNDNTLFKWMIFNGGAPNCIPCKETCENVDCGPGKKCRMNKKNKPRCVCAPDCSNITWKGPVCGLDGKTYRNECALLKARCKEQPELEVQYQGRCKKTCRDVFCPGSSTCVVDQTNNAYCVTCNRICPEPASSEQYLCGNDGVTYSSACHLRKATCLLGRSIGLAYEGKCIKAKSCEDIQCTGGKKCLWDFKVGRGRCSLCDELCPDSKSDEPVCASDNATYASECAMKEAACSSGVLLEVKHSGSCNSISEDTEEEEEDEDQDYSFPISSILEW
Fibroblast growth factor 2 (Homo sapiens), sequence (P09038 whole entry, looked up): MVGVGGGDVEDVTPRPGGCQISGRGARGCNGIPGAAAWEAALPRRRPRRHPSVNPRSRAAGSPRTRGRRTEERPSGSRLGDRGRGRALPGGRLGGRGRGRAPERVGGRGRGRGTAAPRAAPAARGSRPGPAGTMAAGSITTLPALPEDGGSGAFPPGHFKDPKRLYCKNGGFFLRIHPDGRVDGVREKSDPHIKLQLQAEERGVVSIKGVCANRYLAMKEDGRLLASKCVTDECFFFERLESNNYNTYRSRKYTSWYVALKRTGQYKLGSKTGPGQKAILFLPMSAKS

As for `C[N+](C)(C)CCCC[C@@H]1NC(=O)[C@@H]2C[C@H](C(=O)NCCCCCCN)[C@H](c3cccc(OCCO)c3)N2C1=O`, the composite z-score is 0.919 with Albumin (Bos taurus); 0.39 in assay [2]; 0.409 in assay [3]; 0.608 in [4]; 1.54 in assay [5]; 0.731 in assay [6]. For the same compound, the composite z-score in the assay with Sam68 (KHDRBS1) is 1.31; in [7] it was 0.518; in [8] it was 1.12; in assay [9], 3.26; in [10] it was 1.16; in assay [11], 0.866. The composite z-score in assay [12] is 0.841; in [13], 0.976; in assay [14] it was 0.5; in the assay on Lefty1 it was 1.16; in [16], 1.11. The composite Z-score in assay [1] is 1.24 (inactive). Further, the values for the z-score in assay [15] and in [17] were 0.197 and -0.583 (inactive), respectively.

In the case of `CC(C)C(CO)N1C(=O)[C@@H]2[C@H]3C(=O)OCC=C[C@H]3OC23C=CCN(c2ccc(Cl)cc2)C(=O)[C@@H]13` (stereo not given in full), the composite z-score with Albumin (Bos taurus) was -1.26; in assay [2], -0.171; in assay [3], -0.117; in assay [4], 0.839; in assay [5], -0.372; in [6], -0.364. Further, the composite z-score in the assay with Sam68 (KHDRBS1) is 0.0729; in [7] it was -0.847; in assay [8], -0.842; in assay [9], -1.82; in assay [10] it was -1.22; in [11], -0.265. Further, the composite z-score was -0.934 in [12]; -0.728 in assay [13]; -0.794 in assay [14]; -0.712 with Lefty1; -0.928 in [16]. Besides, the composite Z-score in assay [1] was -0.268 (inactive). Moreover, the values for the z-score in [15] and in [17] were 1.05 and -0.469 (inactive), respectively.

Take `COC(=O)C/C=C/C[C@]1(O)C(=O)N(C)c2ccccc21`: the composite z-score is -0.475 with Albumin (Bos taurus); 0.212 in assay [2]; -0.099 in [3]; 0.273 in [4]; 0.401 in assay [5]; 0.111 in assay [6]. Also, the composite z-score is 0.241 in the assay with Sam68 (KHDRBS1); 0.934 in assay [7]; -0.556 in [8]; -0.0221 in assay [9]; 0.243 in assay [10]; 1.03 in [11]. Also, the composite z-score in assay [12] is -0.0833; in assay [13], 0.721; in assay [14], 0.561; in the assay on Lefty1, 1.17; in [16], 0.0278. The composite Z-score in [1] was -0.571 (inactive). The z-score in [15] was 1.03; in [17], -1.63 (inactive).

`Cn1cccc1C(O)C1C=CC2C(=O)N(c3ccccc3)C(=O)C2N1Nc1ccccc1` (stereo not given): the composite z-score in the assay with Albumin (Bos taurus) came out at 0.857; in [2], 0.346; in assay [3], 0.2; in assay [4], 0.805; in assay [5], 2.37; in assay [6], 0.461. Also, the composite z-score with Sam68 (KHDRBS1) was 1.3; in [7], 0.352; in assay [8], 1.19; in assay [9] it was 0.933; in [10], 1.23; in assay [11], 0.848. Further, the composite z-score in assay [12] was determined as 0.954; in assay [13], 1.29; in assay [14] it was 0.984; in the assay with Lefty1, 0.475; in [16], 0.557. Moreover, in assay [1], the composite Z-score was 0.581 (inactive). Also, the z-score was 0.569 in [15] and -0.589 (inactive) in assay [17].

On to `NC(=O)[C@@]1(Cc2ccccc2)COC(c2ccc(OCCCO)cc2)=N1`, for which the composite z-score with Albumin (Bos taurus) was 0.456; in [2] it was -0.0647; in assay [3] it was 0.513; in assay [4], 0.815; in assay [5] it was 2.91; in assay [6], -0.238. For the same compound, the composite z-score with Sam68 (KHDRBS1) was -0.442; in [7], -0.165; in assay [8], -0.978; in assay [9], 1.19; in assay [10], -0.974; in assay [11] it was 0.0264. Also, the composite z-score was -0.979 in assay [12]; -0.0248 in [13]; 0.387 in [14]; 0.0016 in the assay on Lefty1; 0.523 in [16]. For the same compound, the composite Z-score in [1] is 0.08 (inactive). Besides, the figures for the z-score in assay [15] and in [17] were -0.244 and -4.28 (inactive), respectively.
